Results on 18 compounds are retold here after PubChem BioAssay.

One may read the inhibition as the relative decrease from the control value, in per cent.

A short description of test [1]: antimalarial activity against Dd2 strain (AID 2302;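 active = growth inhibition above 50% at the single 2 µM test dose, taken to imply half-maximal potency below 2 µM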;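 note: 0% = DMSO untreated growth and 100% = chloroquine plus artemisinin killed control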). Particulars: P. falciparum Dd2 in RBCs, LDH growth readout, 72 h; at 2 µM; hits give high values.
Test [2] can be described thus: human hepatoma cell viability loss – ATP luminescence, cytotoxicity control for P. falciparum antimalarial project, primary screen (AID 2303;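 active = inhibition above 50%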;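 note: 0% = DMSO wells and 100% = digitonin-killed cells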). Particulars: HepG2 viability, 24-48 h, at 10 µM, hits give high values.
For test [3], the target named is L-lactate dehydrogenase (Plasmodium falciparum (isolate CDC / Honduras)) (UniProt Q27743). Briefly: PfLDH activity inhibition – cell lysate, 3D7 strain, counter-screen for P. falciparum growth inhibition project (AID 2304).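 Note: 0% = vehicle and 100% = reference inhibitor.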 The note with it: P. falciparum 3D7 crude extract, LDH APAD/NBT absorbance; at 2 µM; hits give high values.
Sequence of L-lactate dehydrogenase (Plasmodium falciparum (isolate CDC / Honduras)) (Q27743 whole entry, looked up): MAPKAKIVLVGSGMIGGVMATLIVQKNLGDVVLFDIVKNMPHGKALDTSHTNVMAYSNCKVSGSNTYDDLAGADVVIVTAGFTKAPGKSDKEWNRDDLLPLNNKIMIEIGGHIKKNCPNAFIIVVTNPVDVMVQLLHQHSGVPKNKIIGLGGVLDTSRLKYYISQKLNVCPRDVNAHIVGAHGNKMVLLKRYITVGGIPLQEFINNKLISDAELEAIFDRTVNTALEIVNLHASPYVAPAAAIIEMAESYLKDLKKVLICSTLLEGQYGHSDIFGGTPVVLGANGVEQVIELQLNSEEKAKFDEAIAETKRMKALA
Test [4] is described as follows: inhibition of 3D7 malaria parasite growth – strain 3D7 (AID 2306).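 Note: 0% = DMSO wells and 100% = chloroquine plus artemisinin control wells.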 The note with it: P. falciparum 3D7 erythrocytic growth, LDH absorbance, 72 h; at 2 µM; hits give high values.
Test [5] concerns the target Calcium-dependent protein kinase 1 (Plasmodium falciparum (isolate 3D7)) (UniProt P62344). Briefly: PfCDPK1 kinase inhibitors, biochemical, TCAMS library (AID 1159585; cut-off not given, nearly all actives have IC50 up to about 0.98 µM;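 note: inhibitors leave more ATP so luminescence rises with inhibition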). Particulars: recombinant PfCDPK1, Kinase-Glo ATP depletion luminescence. On the technique in general: In Kinase-Glo more light means more ATP remaining.
Test [6] has as its target Plasmodium falciparum protein kinase 6 (PK6, PF3D7_1337100) (UniProt Q8IDW1). In words: PfPK6 kinase inhibitors, biochemical, TCAMS library (AID 1159586). The note with it: recombinant PfPK6, Kinase-Glo ATP depletion luminescence.
Test [7] addresses Protein kinase 7 (PK7), Plasmodium falciparum 3D7 (PF3D7_0213400) (UniProt Q7YTF7). In words: inhibition of Plasmodium PK7 catalytic activity – biochemical, TCAMS antimalarial set, Kinase-Glo luminescence (AID 1159587). The note with it: recombinant PfPK7, Kinase-Glo ATP depletion luminescence.
Test [8] concerns the target Calcium-dependent protein kinase 4 (Plasmodium falciparum (isolate 3D7)) (UniProt Q8IBS5). Briefly: PfCDPK4 kinase inhibitors, biochemical, TCAMS library (AID 1159588; cut-off not given, nearly all actives have IC50 up to about 0.91 µM). Particulars: recombinant PfCDPK4, Kinase-Glo ATP depletion luminescence.

A number with no mark means an inactive call. For part of these data: Potency and affinity values are given separately. Active and inactive are the calls of the source. Unless noted, the rule behind the calls is not given here.

Sequence of Protein kinase 7 (PK7), Plasmodium falciparum 3D7 (PF3D7_0213400) (Q7YTF7 1-343): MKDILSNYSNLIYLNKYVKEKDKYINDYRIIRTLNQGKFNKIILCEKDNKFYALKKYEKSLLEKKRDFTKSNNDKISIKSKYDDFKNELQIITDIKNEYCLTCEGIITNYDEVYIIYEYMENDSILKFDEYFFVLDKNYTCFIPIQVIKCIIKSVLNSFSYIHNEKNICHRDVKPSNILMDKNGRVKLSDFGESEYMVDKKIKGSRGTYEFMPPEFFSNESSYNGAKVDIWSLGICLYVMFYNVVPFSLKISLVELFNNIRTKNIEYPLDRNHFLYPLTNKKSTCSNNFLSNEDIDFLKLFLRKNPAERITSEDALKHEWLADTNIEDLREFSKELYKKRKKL
Sequence of Calcium-dependent protein kinase 1 (Plasmodium falciparum (isolate 3D7)) (P62344 whole entry, looked up): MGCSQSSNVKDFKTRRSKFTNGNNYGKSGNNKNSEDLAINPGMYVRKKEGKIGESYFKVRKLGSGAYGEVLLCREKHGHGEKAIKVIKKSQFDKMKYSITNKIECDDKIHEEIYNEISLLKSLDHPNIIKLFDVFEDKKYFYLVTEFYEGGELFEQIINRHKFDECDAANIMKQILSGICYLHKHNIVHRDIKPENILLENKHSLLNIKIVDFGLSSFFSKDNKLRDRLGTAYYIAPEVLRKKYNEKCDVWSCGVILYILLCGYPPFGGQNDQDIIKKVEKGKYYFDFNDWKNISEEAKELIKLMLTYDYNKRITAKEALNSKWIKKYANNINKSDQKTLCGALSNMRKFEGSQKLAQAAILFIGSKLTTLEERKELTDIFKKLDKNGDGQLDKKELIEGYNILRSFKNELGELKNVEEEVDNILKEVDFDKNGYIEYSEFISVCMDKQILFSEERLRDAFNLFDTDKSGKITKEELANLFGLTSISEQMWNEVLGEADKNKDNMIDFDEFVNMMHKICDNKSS
Sequence of Calcium-dependent protein kinase 4 (Plasmodium falciparum (isolate 3D7)) (Q8IBS5 whole entry, looked up): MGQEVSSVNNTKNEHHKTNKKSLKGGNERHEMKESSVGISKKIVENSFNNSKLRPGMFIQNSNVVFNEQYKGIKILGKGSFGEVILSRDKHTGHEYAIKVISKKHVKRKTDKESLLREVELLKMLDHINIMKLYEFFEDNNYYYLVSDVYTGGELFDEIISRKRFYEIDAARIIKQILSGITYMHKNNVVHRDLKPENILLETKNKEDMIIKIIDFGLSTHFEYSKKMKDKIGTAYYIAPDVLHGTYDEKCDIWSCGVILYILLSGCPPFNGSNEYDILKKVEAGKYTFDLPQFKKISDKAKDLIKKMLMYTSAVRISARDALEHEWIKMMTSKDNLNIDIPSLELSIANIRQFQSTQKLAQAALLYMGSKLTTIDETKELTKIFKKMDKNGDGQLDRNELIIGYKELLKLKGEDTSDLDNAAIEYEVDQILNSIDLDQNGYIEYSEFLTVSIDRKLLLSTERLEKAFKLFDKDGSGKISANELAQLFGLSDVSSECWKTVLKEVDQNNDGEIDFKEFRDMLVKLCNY
Sequence of Plasmodium falciparum protein kinase 6 (PK6, PF3D7_1337100) (Q8IDW1 1-305): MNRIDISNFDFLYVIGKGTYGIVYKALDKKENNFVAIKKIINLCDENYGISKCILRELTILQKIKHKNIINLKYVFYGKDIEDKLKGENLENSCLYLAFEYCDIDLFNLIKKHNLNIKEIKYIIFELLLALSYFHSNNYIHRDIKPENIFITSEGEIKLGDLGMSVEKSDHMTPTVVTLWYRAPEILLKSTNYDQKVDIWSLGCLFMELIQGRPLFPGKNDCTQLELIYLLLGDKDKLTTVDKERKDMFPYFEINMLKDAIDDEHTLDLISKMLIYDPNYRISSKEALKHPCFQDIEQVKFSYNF

As to `c1cc(CN2CCN(c3ccncc3)CC2)cc(-c2ccc(-c3nc4ccccc4[nH]3)s2)c1`, the growth inhibition in test [1] was 100% (active); in test [4] it was 102% (active). For the same compound, the inhibition in test [2] is 59% (active); in test [3], -2%. In addition, the outcome in test [5], in test [6], in test [7] and in test [8] was inactive.
Consider `O=C(Nc1ccc(OC2CCN(Cc3ccco3)C2)c(Cl)c1)c1ccc2ncccc2c1` (centres undefined), for which the growth inhibition in test [1] was 42%; in test [4], 92% (active). The inhibition in test [2] is 1%; in test [3] it was -6%. Also, the outcome in test [5], in test [6], in test [7] and in test [8] was inactive.
As for `CCOc1ccc(-c2nc(NC(=O)CS(=O)(=O)c3ccccc3)sc2C)cc1`, the results for the growth inhibition in test [1] and in test [4] were 59% (active) and 100% (active), respectively. The inhibition was 6% in test [2] and 2% in test [3]. In addition, the outcome in test [5], in test [6], in test [7] and in test [8] was inactive.
Regarding `O=C(/C=C/c1ccc(Cl)c(Cl)c1)NCCCCCN1CCCN(C(=O)Nc2ccc(Cl)c(C(F)(F)F)c2)CC1`, the growth inhibition in test [1] was 16%; in test [4] it was 102% (active). Also, the inhibition in test [2] is 35%; in test [3], 4%. The outcome in test [5], in test [6], in test [7] and in test [8] was inactive.
Regarding `c1cc(-c2ccc(CNCc3ccc(-c4csnn4)cc3)cc2)cc(-c2nc3ccccc3[nH]2)c1`, the growth inhibition was 96% (active) in test [1] and 100% (active) in test [4]. In addition, the inhibition is 60% (active) in test [2] and -7% in test [3]. The outcome in test [5], in test [6], in test [7] and in test [8] was inactive.
With `CNC(=O)c1c(NC(=O)c2cccs2)sc2c1CCCC2`, the growth inhibition in test [1] is 2%; in test [4], 94% (active). Further, the inhibition was 2% in test [2] and -1% in test [3]. The outcome in test [5], in test [6], in test [7] and in test [8] was inactive.
`CCN(CC)CCCOC(=O)c1ccc2c(c1)-c1ccc(C(=O)OCCCN(CC)CC)c3cccc-2c13`: the results for the growth inhibition in test [1] and in test [4] were 96% (active) and 98% (active), respectively. The inhibition in test [2] was 22%; in test [3], -3%. The result in test [5], in test [6], in test [7] and in test [8] was inactive.
As for `CN(Cc1ccccc1)C(=O)CCNS(=O)(=O)c1cc(Br)cnc1N`, the values for the growth inhibition in test [1] and in test [4] were 61% (active) and 91% (active), respectively. Moreover, the inhibition was -5% in test [2] and 4% in test [3]. Besides, the result in test [5], in test [6], in test [7] and in test [8] was inactive.
Consider `COc1c(C)cc(I)cc1CNCCCNc1cc(=O)c2ccccc2[nH]1`, for which the growth inhibition in test [1] was -2%; in test [4], 84% (active). The inhibition is -1% in test [2] and 2% in test [3]. Further, the outcome in test [5], in test [6], in test [7] and in test [8] was inactive.
For `O=C(NCCCCCN1CCC(c2c[nH]c3ccccc23)CC1)c1ccc(-c2ccccc2)nc1`, the growth inhibition is 13% in test [1] and 87% (active) in test [4]. Further, the inhibition in test [2] was 43%; in test [3] it was 1%. Besides, the outcome in test [5], in test [6], in test [7] and in test [8] was inactive.
Turning to `COc1ccc(Cl)c(CC2c3cc(O)c(Cl)cc3CCN2C)c1` (centres undefined), the growth inhibition is 72% (active) in test [1] and 98% (active) in test [4]. Also, the figures for the inhibition in test [2] and in test [3] were 9% and -1%, respectively. Moreover, the result in test [5], in test [6], in test [7] and in test [8] was inactive.
As for `COc1ccc2ccccc2c1CCCCN1CCN(CC(c2ccc(F)cc2)N2CCC(N3CCCC3)CC2)CC1` (centres undefined), the growth inhibition in test [1] is 73% (active); in test [4] it was 99% (active). Further, the inhibition in test [2] was 74% (active); in test [3], 7%. Moreover, the result in test [5], in test [6], in test [7] and in test [8] was inactive.
For `O=C(Nc1ccc(-c2nc3ccccc3[nH]2)cc1)c1ccc(N2CCOCC2)c([N+](=O)[O-])c1`, the figures for the growth inhibition in test [1] and in test [4] were 28% and 101% (active), respectively. Also, the inhibition is 47% in test [2] and -8% in test [3]. Moreover, the outcome in test [5], in test [6], in test [7] and in test [8] was inactive.
Turning to `Cc1cccc2[nH]c(-c3ccc(-c4ccc(CNCCNC(=O)c5ccnn5C)cc4)cc3)nc12`, the growth inhibition in test [1] is 98% (active); in test [4] it was 102% (active). In addition, the results for the inhibition in test [2] and in test [3] were 29% and -2%, respectively. Further, the result in test [5], in test [6], in test [7] and in test [8] was inactive.
Consider `COc1cc(C(=O)N2CCOC(CCN3CCC(Cc4ccc(F)cc4)CC3)(c3ccc(Cl)c(Cl)c3)C2)cc(OC)c1OC` (centres undefined), for which the growth inhibition was 58% (active) in test [1] and 88% (active) in test [4]. For the same compound, the inhibition in test [2] was 44%; in test [3] it was -5%. In addition, the outcome in test [5], in test [6], in test [7] and in test [8] was inactive.
For the compound `Brc1ccsc1-c1nc(NCCC(c2ccccc2)c2ccccc2)no1`, the growth inhibition in test [1] was 81% (active); in test [4], 94% (active). Also, the inhibition was 17% in test [2] and -5% in test [3]. The result in test [5], in test [6], in test [7] and in test [8] was inactive.
For the compound `O=C(NCc1ccc(C(F)(F)F)cc1)c1cccc(-c2nnc(-c3cccc(-c4cncnc4)c3)o2)c1`, the growth inhibition in test [1] was 79% (active); in test [4] it was 96% (active). For the same compound, the inhibition in test [2] was 13%; in test [3], -2%. Moreover, the result in test [5], in test [6], in test [7] and in test [8] was inactive.
In the case of `CCc1c[nH]c2c(N3CCCC3=O)cc(C(=O)N[C@@H](Cc3ccccc3)[C@H](O)CNC3CCCCC3)cc12`, the results for the growth inhibition in test [1] and in test [4] were 98% (active) and 100% (active), respectively. The inhibition in test [2] was 12%; in test [3] it was -1%. In addition, the outcome in test [5], in test [6], in test [7] and in test [8] was inactive.
